Compound activity deposited in PubChem by National Center for Advancing Translational Sciences (NCATS).
Rows were chosen to be rich in hits. Some 11% of all compounds tested hit in one or more screens of this group.
Pf growth 48h: P. falciparum growth inhibition at 48 hours (one generation) | Potency, µM (highest dose often 28.7 µM), actives largely listed as inhibitors | AID 504832 | 310,000 compounds, 5.9% hits | P. falciparum luciferase growth in erythrocytes, 48 h
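Luminescence readout; reporter = integrated firefly luciferase in P. falciparum. RBC culture at 2% hematocrit, 0.1% parasitemia final, 37 C/5% CO2; decreased signal taken as growth inhibition.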
HCV inhibitor: blocks hepatitis C virus; Huh7.5.1 HCVcc-Cre infection, luciferase reporter, 44 h; Potency, µM (doses to about 41.8 µM), actives largely listed as inhibitors; 340,000 compounds, 3.4% hits; AID 651820
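Whole-lifecycle infectious HCVcc-Cre system; cells 1,000/well, compound then virus (~0.5 moi) added 4 h after plating, 44 h culture. Luciferase read 15 sec following 15 min substrate incubation, room temp.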
Pf growth 96h: P. falciparum growth inhibition at 96 hours; P. falciparum luciferase reporter growth, 96 h; Potency, µM (titrated, usually from 28.7 µM), usual class: inhibitors; 320,000 compounds, 6.9% hits
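Delayed-death screen, second-generation endpoint: infected erythrocytes, 2% hematocrit, 0.05% parasitemia final; 96 hours at 37 C, 5% CO2; luciferase detection reagent; luminescence decrease equals reduced growth.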
AMA1 RON2 block: inhibitors of Plasmodium falciparum AMA1-RON2 interaction; AID 720542; Potency, µM (series often up to 58.2 µM), usual class: inhibitors; AlphaScreen AMA1-biotinylated RON2 peptide binding; 360,000 compounds, 0.2% hits; note: nearly all actives have a fitted effect of over 45% in size
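AMA1 (3D7) with his tag at 25 nM final met compounds first, then biotinylated RON2 peptide at 25 nM; detection used donor plus acceptor beads, 10 µg/mL apiece, read by AlphaScreen after 30 min at room temperature.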
Hits are given with their value; . = inactive; ? = inconclusive; / = no result given; ! = repeats disagree; [ ] = dose if it differs, or a comment. Calls come from the whole dose curve; as a rule, active = well fitted curve in the direction sought with a large enough effect; inconclusive = small, poorly fitted or top-dose-only effect, or another doubt; inactive = no such curve, though single readings can be large; an effect the other way counts as inactive or inconclusive.

SMILES	Pf growth 48h	HCV inhibitor	Pf growth 96h	AMA1 RON2 block
c1ccc(Sc2ncccn2)nc1	?	.	.	.
Cc1cc(C)cc(N(CC(=O)NCc2ccccc2)C(=O)CCC(=O)Nc2ccccn2)c1	2.1µM	?	.	.
CCOC(=O)Cc1csc(NS(=O)(=O)c2ccc([N+](=O)[O-])cc2)n1	.	.	?	.
COc1cccc(/C=N/Nc2nc3ccccc3[nH]2)c1OC	?	.	10µM	.
CCN(CC)S(=O)(=O)c1ccc(N2CCOCC2)c(NC(=O)COc2ccc(Cl)cc2)c1	?	10µM	?	.
Cc1c(C(=O)NCCNc2ncc(C(F)(F)F)cc2Cl)cccc1[N+](=O)[O-]	.	11µM	.	.
O=C1c2ccccc2C(=O)N1c1ccc(Cl)cc1	/	/	.	/
CCN(CC)c1cc(CS(=O)c2ccccc2)nc(-c2ccccc2)n1 (stereo unspecified)	/	?	/	.
CCOc1cc(/C=N/NC(=O)c2ccc(=O)n(C)c2)ccc1O	.	.	3.3µM	.
COc1nc(-c2ccncc2)nc2ccccc12	?	?	?	.
COc1cc(/C=N/NC(=O)Cc2ccccc2)ccc1Oc1ccc([N+](=O)[O-])cc1[N+](=O)[O-]	.	14µM	.	.
COc1ccccc1-n1c(SCC(=O)Nc2cc(C)on2)nc2c([nH]c3ccccc32)c1=O	.	?	11.7µM	.
CCN1C(=NCCc2c[nH]c3ccccc23)N[C@@H](c2ccccc2)C(C(=O)OC)=C1C	13µM	/	.	/
O=C(CC12CC3CC(CC(C3)C1)C2)NCc1ccncc1	/	/	.	.
Cc1nc2ccccc2nc(C)c1=NOCc1cccc(Cl)c1	?	.	?	.
Cn1c(COc2ccccc2)nnc1SCC(=O)c1cccc([N+](=O)[O-])c1	?	?	?	.
Cc1cccc([C@@H]2[C@@H]3C(=O)N(Cc4ccccc4)C(=O)[C@@H]3[C@]3(C)C(=O)N(c4cccc(F)c4)C(=O)N23)c1	10µM	.	?	.
Cc1ccc(Nc2nc(Cl)nc(N(C)C#N)n2)cc1	.	?	7.4µM	.
COc1ccc(-c2csc(NC(=O)c3ccoc3C)n2)cc1	.	11µM	.	.
O=C(CN1C(=O)NC2(CCCc3ccccc32)C1=O)Nc1cc(F)ccc1F (stereo unspecified)	.	.	.	.
CCc1ccc2[nH]c(=O)c(CN(Cc3ccccc3)Cc3nnnn3Cc3ccco3)cc2c1	9.3µM	?	.	.
COCc1cc(C)n(CC(=O)Nc2ccc3c(c2)OCO3)c(=O)c1C#N	.	.	.	.
CCCCOC1(c2ccccc2)OC(=O)c2ccccc21 (stereo unspecified)	?	/	?	.
CCOC(=O)CC1C(=O)NCCN1Cc1ccc(OC)c(OC)c1 (stereo unspecified)	.	.	10µM	.
Cc1ccccc1C(=O)OCn1nnc2ccccc2c1=O	.	.	8.3µM	.
SMILES	Pf growth 48h	HCV inhibitor	Pf growth 96h	AMA1 RON2 block
CCc1noc(C)c1C(=O)OC(C)C(=O)c1c(C)[nH]c2ccccc12 (stereo unspecified)	?	.	?	.
COc1ccc(N2C(=O)N3[C@H](c4ccc(Cl)cc4)[C@@H]4C(=O)N(C5CCCCC5)C(=O)[C@@H]4[C@]3(C)C2=O)cc1	?	.	2.33µM	.
COc1ccc(CN(CCCN2CCOCC2)C(=O)Nc2cccc(Cl)c2)cc1OC	?	?	12µM	.
Oc1ccc(Oc2ccc(Oc3ccc(O)cc3)cc2)cc1	.	.	.	.
CN(C)CCn1c2c(c(SCC(=O)Nc3cccc4ccccc34)nc1=O)CCC2	.	.	?	.
COc1cc2nc(=S)n3[nH]c(CCn4nc(C)cc4C)nc3c2cc1OC	2.9µM	.	.	.
O=C1Nc2cc(C(=O)NCCN3CCCCCC3)ccc2S/C1=C/c1ccccc1F	/	/	/	.
CCOc1ccc(N(CC(=O)NCc2ccc(Cl)cc2)S(=O)(=O)c2c(C)noc2C)cc1	.	.	.	.
CCc1cccc2c(C(=O)CSc3nnc(-c4ccncc4)n3C)c[nH]c12	?	.	10.4µM	.
COc1ccc(Nc2cc(C(=O)NCCCN3CCOCC3)c3ccccc3n2)cc1OC	/	.	.	.
Oc1ccc(C[C@H]2NCCc3cc(O)c(O)cc32)cc1O	?	.	?	2.5µM
C1CCN(CCCNC2C3CC4CC(C3)CC2C4)C1 (stereo unspecified)	?	2.5µM	?	.
CC(=O)Oc1ccc(N(C(C)=O)S(=O)(=O)c2cccs2)c2ccccc12	4.1µM	/	/	.
CC1=NN(c2nc(-c3ccc(C)cc3)cs2)C(=O)C1N=Nc1ccccc1O (stereo unspecified)	?	10µM	.	.
COc1cccc(C(NC(C)=O)c2nc(-c3cccc(O)c3)cs2)c1 (stereo unspecified)	/	/	/	.
O=C(COC(=O)/C=C/c1cc(Br)ccc1F)NC1CC1	/	.	/	.
Cc1c(C(=O)N2CCN(c3ccccn3)CC2)oc2ccccc12	8.3µM	.	/	.
COc1ccc(-c2cc(C(=O)N/N=C(\C)c3cccnc3)c3ccccc3n2)c(OC)c1	.	.	?	.
C=CCn1c(-c2cc(-c3ccc(C)cc3)nc3ccccc23)n[nH]c1=S	16.5µM	.	?	.
Cc1ccc(NC2c3ccccc3C(=O)N2CCN2CCOCC2)cc1 (stereo unspecified)	/	.	.	.
Cc1c(N(C)S(=O)(=O)c2ccc(Cl)c(C(=O)N3CCC(C(N)=O)CC3)c2)c(=O)n(-c2ccccc2)n1C	.	.	.	.
COc1ccccc1C(NC(C)=O)c1cc(Cl)c2cccnc2c1O (stereo unspecified)	.[0.00184 µM]	?	.	.
Cc1cc(=O)oc2c3c(cc(OCC(=O)NCCC(=O)O)c12)OC(C)(C)CC3	.	.	.	.
CCCNC(=O)c1ccc(N2CCC3(CC2)CC(c2cccc(Br)c2)=NO3)c(NC(=O)c2cccc(OC)c2)c1	?	?	8.3µM	.
CCOC(=O)c1c(C)nc2c(C)cccn12	.	.	/	.
O=C(NC1CC1)c1ccc(N2CCCCC2)c([N+](=O)[O-])c1	8.3µM	.	2.6µM	.
COc1ccc(Nc2nc(N3CCCCC3)nc3ccccc23)c(OC)c1	/	?	.	.
COc1ccc(C(=O)NCCC2=CCCCC2)cc1[N+](=O)[O-]	.	?	.	.
